# PubChem BioAssay AID504832 (National Center for Advancing Translational Sciences (NCATS), 2011)
# The campaign covered roughly 310,000 compounds. About 18,000 (5.8%) were called active. Another 22% or so got no clear call; they are omitted. The sample as a whole holds a higher share of actives than the screen did. A number with no mark means an inactive call. Calls come from the whole dose curve; as a rule, active = well fitted inhibition curve with a large enough effect; inconclusive = small, poorly fitted or top-dose-only effect, or another doubt; inactive = no such curve, though single readings can be large or run the other way.
# Assay: Primary qHTS for delayed death inhibitors of the malarial parasite plastid, 48 hour incubation
# Settings: P. falciparum luciferase growth in erythrocytes; series mostly up to 28.7 µM; activity change, negative = inhibition: at the top concentration
# How it was run: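 Growth was read as firefly luciferase luminescence after a 48 h, 37 C, 5% CO2 exposure of compounds to reporter-bearing P. falciparum cultures (0.1% parasitemia, 2% hematocrit final) in Albumax-supplemented RPMI 1640.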
# % is set by controls: 0 for no effect and ±100 for the full control effect; potency is the fitted concentration of half-maximal effect.
Structure (SMILES),Potency,"activity change, negative = inhibition"
CC(=O)Nc1ccc(C(=O)N(C2=NC(C)CS2)c2ccc(Cl)cc2)cc1 (configuration not stated),–,9.6%
COc1cc2ccccc2cc1C(=O)Nc1ccc(NC(=O)c2cccs2)cc1,11.7 µM (active),–
O=C(Nc1ccc(O)cc1)c1ccc(NC(=O)c2ccco2)cc1,–,81.7%
O=C(CSc1nnc2scc(-c3ccc(F)cc3)n12)NCc1ccco1,–,-10.2%
Cc1ccc(NC(=O)[C@H](Cc2ccccc2)NC(=O)C2CCNCC2)cc1,–,17.4%
Cc1csc2nc(COC(=O)c3cccc(N(C)C)c3)cc(=O)n12,–,159%
Cc1[nH]c2ccccc2c1C(=O)C(C)Sc1nnc(C2CC2)o1 (configuration not stated),3.7 µM (active),–
CC1CCN(C(=O)CCc2nnc3ccc(NCc4ccco4)nn23)CC1,–,0%
Cc1cc2c(=O)n(CC(=O)NCC(=O)Nc3ccc(C(C)C)cc3)cnc2s1,–,19.7%
CCN1CCN(C(c2cccnc2)c2cc(Cl)c3cccnc3c2O)CC1 (configuration not stated),4.15 µM (active),–
O=C1CC2(CCN(C(=O)COc3ccc(F)cc3)CC2)Oc2ccccc21,–,-9.25%
CCCOc1ccc(C(=O)C(CCC(CNCC)C(=O)c2ccc(OCCC)cc2)CNCC)cc1 (configuration not stated),1.85 µM (active),–
NS(=O)(=O)c1cccc(NC(=O)CN2CCCc3ccccc32)c1,–,-0.755%
CN1CCC[C@@H]1CCO[C@](C)(c1ccccc1)c1ccc(Cl)cc1,12 µM (active),–
O=C(O)CCCn1c(=O)c2cccn2c2ccc(F)cc21,–,25.8%
O=C(CSc1ccc(-c2ccccn2)nn1)Nc1ccccc1,–,-22.1%
O=c1[nH]c(N2CCOCC2)nc2ccccc12,–,1.63%
COc1ccc(OCC(=O)NCCS(=O)(=O)N2CCN(c3ccc(F)cc3)CC2)cc1,–,-0.428%
COc1cc(C(=O)NNC(=O)c2ccc(S(=O)(=O)N3CCCCC3)cc2)cc(OC)c1OC,–,1.28%
CN1CCc2ccccc2C1Cc1ccccc1NC(=O)c1sc2ccccc2c1Cl (configuration not stated),8.28 µM (active),–
CCOc1ccccc1OCCCNCc1ccccc1,–,-4.88%
CC(OC(=O)CCCc1c[nH]c2ccccc12)C(=O)Nc1ccc(S(N)(=O)=O)cc1 (configuration not stated),–,19%
Cc1ccc(C(=O)Nc2nnc(C3=COCCO3)o2)cc1C,–,-24.4%
COc1ccc(C(=O)c2c(C)c(CCC#N)n3ccccc23)c(OC)c1,–,-8.61%
CCC(C)N1CC(=O)N2Cc3[nH]c4ccccc4c3C[C@H]2C1=O (some centres not stated),–,-9.23%
Cc1ccc(CNS(=O)(=O)CCNC(=O)c2ccccc2)cc1,–,1.42%

Structure (SMILES),Potency,"activity change, negative = inhibition"
OC(COc1cccc2ccccc12)CN1CCN(c2ccccn2)CC1 (configuration not stated),–,8.07%
O=C(NCCc1ccccc1)C1CCC(Cn2c(=O)c3ccccc3n(Cc3cccnc3)c2=O)CC1 (configuration not stated),11.7 µM (active),–
O=C(c1cnc(Cl)c(Cl)c1)N1CCN(S(=O)(=O)c2ccc(F)cc2)CC1,–,-5.82%
CCOc1cccc(NC(=O)C2CCCN(S(=O)(=O)c3ccc(OC)cc3)C2)c1 (configuration not stated),4.65 µM (active),–
Cc1cccc(C)c1NC(=O)CSc1nc2c([nH]1)c(=O)n(C)c(=O)n2C,–,-6.97%
Cc1ccc(C)c(NC(=O)C2CCCN2C(=O)OC(C)(C)C)c1 (configuration not stated),–,22.4%
Cc1cc(NC(=O)CSCc2ccccc2C)no1,–,14.7%
COc1ccccc1CN1CCN(C(c2ccccc2)c2ccccc2)CC1,13.1 µM (active),–
CC(=O)N[C@@H](C)C(=O)N1CCC(n2nccc2NC(=O)CCCc2ccccc2)CC1,–,-2.41%
Cn1nc(C(F)(F)F)c(C(=O)Nc2cccc(C(F)(F)F)c2)c1SCc1ccc(Cl)cc1,1.85 µM (active),–
CC1CN(C2CCCCC2)c2nc3c(c(=O)n(C)c(=O)n3C)n2C1 (configuration not stated),–,-9.99%
O=S(=O)(Nc1ccccc1)c1ccc(NS(=O)(=O)c2cccs2)cc1,–,4.5%
O=C(CSCc1ccccc1)N1CCc2ccccc21,–,169%
NC(=O)C1CCN(C(=O)COc2cccc3cccnc23)CC1,–,7.18%
Cc1cccc(NC(=O)c2sc3nc4c(c(-c5ccco5)c3c2N)CCC4)c1,2.08 µM (active),–
O=c1[nH]cnc(O)c1C(c1ccc(F)cc1)c1c(O)nc[nH]c1=O,–,-0.229%
Cc1ccccc1OCC(=O)NNC(=O)c1cc(S(=O)(=O)N(C)C)ccc1N1CCCC1,–,-1.17%
O=C(/C=C/c1ccco1)NC(=S)Nc1ccccc1Br,–,16.6%
OCC1(CCOc2ccccc2)CCN(Cc2cn[nH]c2-c2ccccc2)CC1,–,-18.6%
Cc1ccc(C)c(N2CCN(C(=O)Cn3ncn4cccc4c3=O)CC2)c1,–,31.9%
O=c1ccc(-c2ccc(S(=O)(=O)Nc3ccccc3)o2)n[nH]1,–,18.2%
O=C(OCC1OC(Oc2ccc(O)cc2)C(O)C(O)C1O)c1ccccc1 (configuration not stated),–,7.83%
COc1ccc(S(=O)(=O)n2cnc3ccccc32)c(C)c1,–,-10.4%
CC(C)CC(=O)c1c[nH]c(C(=O)NCc2ccccc2)c1,–,-10.2%
COCCN(C(=O)CSCc1ccc(C)cc1)c1c(N)n(CC(C)C)c(=O)[nH]c1=O,–,-24.5%
CCCn1nc(NS(=O)(=O)c2ccc(F)cc2)c2cc3ccccc3nc21,–,20.1%
